In PubChem BioAssay one finds composite z-score and z-score data, which are given here for 6 molecules.

Test [1] can be described thus: small molecules captured by biotinylated probe aFSTL3 – biochemical, small-molecule microarray, fluorescence 635/667, stem cell growth factor project, primary screen (AID 1064).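 Note: measures binding of the biotinylated anti-FSTL3 antibody to printed compounds.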 Conditions: higher = more signal.
The nature of test [2]: binders from COS7 lysate, DM2A8 probe, primary screen, torsin A project, cell lysate, small-molecule microarray, fluorescence 635/667 (AID 1065). Conditions: higher = more signal, COS7 lysate expressing mutant human TOR1A.
A short description of test [3]: small molecules captured by biotinylated probe aFGF2 – biochemical, small-molecule microarray, fluorescence 635/667, stem cell growth factor project, primary screen (AID 1067).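 Note: measures binding of biotinylated aFGF2 protein to printed compounds on slides; z-score merges feature fluorescence and signal-to-noise across triplicate slides.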 Conditions: higher = more signal.
The nature of test [4]: small molecules captured by biotinylated probe aFGF10 – biochemical, small-molecule microarray, fluorescence 635/667, stem cell growth factor project, primary screen (AID 1071).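 Note: score merges 667 nm spot intensity and signal to noise from triplicate slides.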 The settings on record: higher = more signal.
Test [5] addresses Neurogenic locus notch homolog protein 2 (Homo sapiens) (UniProt Q04721). The test is described as follows: small molecules binding Notch2 protein – biochemical, small-molecule microarray, 635 nm fluorescence, stem cell growth factors, primary screen (AID 1073). The settings on record: higher = more signal.
For test [6], the target named is Pro-neuregulin-1, membrane-bound isoform (Homo sapiens) (UniProt Q02297). The test is described as follows: small molecules binding neuregulin-1 protein – biochemical, small-molecule microarray, fluorescence 635/667, psychiatric disease protein project, primary screen (AID 1075).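 Note: score combines 667 nm spot fluorescence with signal to noise.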 The settings on record: NRG1 binding, 635 nm fluorescence, higher = more signal.
Pro-neuregulin-1, membrane-bound isoform (Homo sapiens), sequence (Q02297 whole entry, looked up, the tested form may be a part, canonical isoform): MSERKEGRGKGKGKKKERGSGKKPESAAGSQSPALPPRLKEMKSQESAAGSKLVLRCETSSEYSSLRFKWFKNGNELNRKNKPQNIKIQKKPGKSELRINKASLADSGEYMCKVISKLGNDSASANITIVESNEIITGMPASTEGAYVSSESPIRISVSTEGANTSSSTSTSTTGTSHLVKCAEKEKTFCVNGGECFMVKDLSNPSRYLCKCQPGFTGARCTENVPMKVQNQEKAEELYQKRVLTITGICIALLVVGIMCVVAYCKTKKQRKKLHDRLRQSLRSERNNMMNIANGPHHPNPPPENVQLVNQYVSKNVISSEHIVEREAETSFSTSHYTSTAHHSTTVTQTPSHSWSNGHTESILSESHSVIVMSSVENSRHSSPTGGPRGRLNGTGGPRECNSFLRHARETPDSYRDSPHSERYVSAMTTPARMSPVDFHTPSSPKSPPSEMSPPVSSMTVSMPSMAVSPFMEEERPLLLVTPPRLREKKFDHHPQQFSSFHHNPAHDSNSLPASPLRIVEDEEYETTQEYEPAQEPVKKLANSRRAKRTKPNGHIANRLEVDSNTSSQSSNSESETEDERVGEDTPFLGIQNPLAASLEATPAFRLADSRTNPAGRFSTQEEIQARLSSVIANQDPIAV
Test [7] concerns Neuregulin-1 EGF-like domain. The test can be described thus: small molecules binding NRG1 EGF domain – biochemical, small-molecule microarray, 635 nm fluorescence, primary screen (AID 1081).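 Note: binding of the protein to compounds printed on small-molecule microarray slides.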 The settings on record: higher = more signal.
A short description of test [8]: FRG1 expression reporter modulators in myotubes – cell-based, C2C12 myotubes, firefly/Renilla luciferase, luminescence, FRG1 inhibition for FSHD, primary screen (AID 1084). Conditions: FRG1 promoter luciferase, higher = more signal, called active from +8 up or from −8 down.
A short description of test [9]: small molecules captured by biotinylated probe aFST – biochemical, small-molecule microarray, fluorescence 635/667, stem cell growth factor project, primary screen (AID 1086).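 Note: score merges 667 nm fluorescence with signal-to-noise of each printed compound spot.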 Conditions: higher = more signal.
The nature of test [10]: binders of probe aHhip on microarray, primary screen, stem cell growth factor project, biochemical, small-molecule microarray, fluorescence 635/667 (AID 1087).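 Note: score merges spot fluorescence at 667nm with spot signal to noise ratio.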 Conditions: higher = more signal.
Test [11] relates to PRMT1 (protein arginine N-methyltransferase 1). The test can be described thus: small molecules binding arginine methyltransferase PRMT1 – biochemical, small-molecule microarray, 635 nm fluorescence, primary screen (AID 1088).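 Note: binding of Prmt1 protein to compounds spotted on small-molecule microarray slides.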 Conditions: higher = more signal.
Test [12] is described as follows: growth effects on S. cerevisiae YJM789 – YJM789 clinical isolate, OD600, 24 h, basal, primary screen (AID 1089).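 Note: growth of clinical yeast isolate S. cerevisiae YJM 789 seeded 1000 cells per well; test concentration not given here.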 The settings on record: higher = more signal, called active from +8 up or from −8 down.
Test [13] is described as follows: S. pombe growth modifiers, basal conditions – strain 972, OD600, 24 h, no modulator, primary screen (AID 1090).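 Note: basal condition with compound alone and no growth modifier present; test concentration not given here.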 The settings on record: S. pombe 972 growth, higher = more signal, called active from +8 up or from −8 down.
Test [14] is described as follows: budding yeast growth modifiers under rapamycin – strain BY4716, OD600, 96 h, primary screen (AID 1091). Note: test concentration not given here. The settings on record: S. cerevisiae BY4716 + rapamycin, higher = more signal, called active from +8 up or from −8 down.
For test [15], the target named is Torsin-1A-interacting protein 2 (Homo sapiens) (UniProt Q8NFQ8). The test can be described thus: small molecules binding lysate-expressed LULL1 – cell lysate, human LULL1 lysate, 635/667 nm fluorescence, primary screen (AID 1092).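 Note: probe is lysate of COS7 cells overexpressing human LULL1; score merges per-feature 667 nm fluorescence with signal-to-noise.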 Conditions: small-molecule microarray, hLULL1 lysate binding, 635 nm fluorescence; higher = more signal.
Torsin-1A-interacting protein 2 (Homo sapiens), sequence (Q8NFQ8 whole entry, looked up): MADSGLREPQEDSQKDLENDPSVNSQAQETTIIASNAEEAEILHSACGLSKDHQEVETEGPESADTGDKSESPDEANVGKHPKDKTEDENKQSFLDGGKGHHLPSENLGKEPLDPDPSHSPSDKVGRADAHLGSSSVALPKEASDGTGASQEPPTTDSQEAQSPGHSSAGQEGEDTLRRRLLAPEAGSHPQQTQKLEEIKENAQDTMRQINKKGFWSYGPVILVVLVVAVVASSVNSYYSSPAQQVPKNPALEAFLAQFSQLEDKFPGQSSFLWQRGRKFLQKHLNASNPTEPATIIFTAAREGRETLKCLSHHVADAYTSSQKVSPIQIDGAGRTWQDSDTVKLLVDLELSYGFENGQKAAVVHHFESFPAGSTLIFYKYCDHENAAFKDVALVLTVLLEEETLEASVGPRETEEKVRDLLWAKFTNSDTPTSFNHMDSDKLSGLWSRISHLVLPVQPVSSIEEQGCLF
Test [16] in a line: optical density change of DRC41 E. coli – strain DRC41, OD650, 24 h, E. coli filamentation project, primary screen (AID 1093).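 Note: MC1000 strain lacking acrAB efflux and sulA so SOS filamentation is blocked; test concentration not given here.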 Conditions: E. coli DRC41 growth, higher = more signal, called active from +8 up or from −8 down.
Test [17] in a line: probe aLefty2 binding to arrayed compounds – biochemical, biotinylated probe, 635/667 nm fluorescence, primary screen (AID 1094).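 Note: score merges spot fluorescence near 667 nm with spot signal-to-noise ratio.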 Conditions: small-molecule microarray, higher = more signal.
Test [18] concerns Noggin (protein binding on small-molecule microarray). The test is described as follows: small molecules binding Noggin protein – biochemical, 635/667 nm fluorescence, primary screen (AID 1095).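 Note: score merges 667 nm feature fluorescence with signal to noise over triplicate slides.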 Conditions: 635 nm fluorescence, higher = more signal.
Test [19] has as its target Neurogenic locus notch homolog protein 3 (Homo sapiens) (UniProt Q9UM47). The test can be described thus: small molecules binding NOTCH3 protein – biochemical, 635/667 nm fluorescence, primary screen (AID 1096). Conditions: small-molecule microarray, 635 nm fluorescence, higher = more signal.
Test [20] can be described thus: probe aEGFR binding to arrayed compounds – biochemical, biotinylated probe, 635/667 nm fluorescence, primary screen (AID 1097).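 Note: probe is a biotinylated anti-EGFR antibody binding compounds printed on slides; score combines fluorescence near 667 nm and signal to noise of each spot.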 Conditions: small-molecule microarray, higher = more signal.

The source made the active and inactive calls.

Neurogenic locus notch homolog protein 3 (Homo sapiens), sequence (Q9UM47 whole entry, looked up): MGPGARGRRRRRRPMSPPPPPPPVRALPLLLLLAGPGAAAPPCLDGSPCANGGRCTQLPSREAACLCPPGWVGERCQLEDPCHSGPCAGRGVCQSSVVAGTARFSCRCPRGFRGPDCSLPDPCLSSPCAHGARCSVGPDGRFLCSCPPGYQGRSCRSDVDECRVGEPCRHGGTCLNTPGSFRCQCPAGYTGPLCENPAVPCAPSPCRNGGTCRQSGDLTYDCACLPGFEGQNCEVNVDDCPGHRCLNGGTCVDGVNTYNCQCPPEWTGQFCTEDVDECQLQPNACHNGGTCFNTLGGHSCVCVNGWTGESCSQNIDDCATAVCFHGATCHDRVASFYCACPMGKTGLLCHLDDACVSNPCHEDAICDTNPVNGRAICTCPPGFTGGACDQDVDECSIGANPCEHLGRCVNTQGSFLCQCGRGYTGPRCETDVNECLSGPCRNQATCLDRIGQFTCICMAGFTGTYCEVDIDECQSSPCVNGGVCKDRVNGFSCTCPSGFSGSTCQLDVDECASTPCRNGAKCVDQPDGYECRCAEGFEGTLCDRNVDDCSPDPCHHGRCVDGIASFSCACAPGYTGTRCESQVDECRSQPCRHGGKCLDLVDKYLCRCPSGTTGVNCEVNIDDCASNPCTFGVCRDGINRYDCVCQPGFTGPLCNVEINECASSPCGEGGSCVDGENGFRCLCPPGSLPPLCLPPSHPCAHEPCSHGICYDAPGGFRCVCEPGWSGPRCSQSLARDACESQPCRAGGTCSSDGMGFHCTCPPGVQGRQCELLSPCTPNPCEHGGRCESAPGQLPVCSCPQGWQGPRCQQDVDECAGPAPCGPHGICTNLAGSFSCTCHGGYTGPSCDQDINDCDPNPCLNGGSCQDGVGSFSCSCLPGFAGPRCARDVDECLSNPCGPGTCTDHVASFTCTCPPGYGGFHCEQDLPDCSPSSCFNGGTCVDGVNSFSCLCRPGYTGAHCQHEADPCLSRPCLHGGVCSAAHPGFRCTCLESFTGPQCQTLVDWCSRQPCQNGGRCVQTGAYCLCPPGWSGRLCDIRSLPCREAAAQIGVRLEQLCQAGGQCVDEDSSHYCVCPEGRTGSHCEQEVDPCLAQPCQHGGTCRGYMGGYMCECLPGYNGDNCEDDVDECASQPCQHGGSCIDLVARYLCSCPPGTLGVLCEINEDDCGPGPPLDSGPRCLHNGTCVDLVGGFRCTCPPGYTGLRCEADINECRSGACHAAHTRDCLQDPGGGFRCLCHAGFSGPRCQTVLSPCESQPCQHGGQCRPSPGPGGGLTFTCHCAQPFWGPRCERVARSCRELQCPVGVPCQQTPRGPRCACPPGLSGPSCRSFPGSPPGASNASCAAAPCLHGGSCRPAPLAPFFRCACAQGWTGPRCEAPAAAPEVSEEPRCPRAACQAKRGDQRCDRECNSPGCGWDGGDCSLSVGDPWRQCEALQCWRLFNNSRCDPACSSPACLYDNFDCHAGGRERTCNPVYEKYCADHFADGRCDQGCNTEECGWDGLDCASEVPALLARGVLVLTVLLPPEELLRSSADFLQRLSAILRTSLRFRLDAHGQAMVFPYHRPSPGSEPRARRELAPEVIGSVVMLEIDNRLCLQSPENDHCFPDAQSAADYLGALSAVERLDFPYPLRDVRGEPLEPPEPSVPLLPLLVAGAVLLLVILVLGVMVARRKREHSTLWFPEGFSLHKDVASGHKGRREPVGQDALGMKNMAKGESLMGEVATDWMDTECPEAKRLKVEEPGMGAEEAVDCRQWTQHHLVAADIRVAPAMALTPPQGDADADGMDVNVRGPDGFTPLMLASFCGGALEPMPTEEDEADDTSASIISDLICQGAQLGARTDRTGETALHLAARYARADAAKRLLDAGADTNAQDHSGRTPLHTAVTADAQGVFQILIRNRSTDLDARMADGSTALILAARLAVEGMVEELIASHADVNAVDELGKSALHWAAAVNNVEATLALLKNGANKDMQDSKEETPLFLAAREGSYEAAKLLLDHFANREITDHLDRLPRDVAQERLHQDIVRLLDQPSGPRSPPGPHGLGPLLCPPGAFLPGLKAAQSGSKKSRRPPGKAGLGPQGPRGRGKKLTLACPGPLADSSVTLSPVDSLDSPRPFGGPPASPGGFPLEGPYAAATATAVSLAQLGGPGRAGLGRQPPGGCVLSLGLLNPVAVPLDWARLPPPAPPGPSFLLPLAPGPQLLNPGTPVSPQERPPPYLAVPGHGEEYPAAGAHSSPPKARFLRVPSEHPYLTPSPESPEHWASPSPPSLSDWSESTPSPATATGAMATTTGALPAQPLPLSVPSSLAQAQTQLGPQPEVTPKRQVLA

Take `CCOC(=O)[C@H](Cc1ccccc1)NC(=O)CCC1CC(OC(=O)NCc2cccc3ccccc23)CC2(CCCC(COC(=O)NCCc3ccc(Cl)cc3)O2)O1` (stereo not given in full): the composite z-score in test [1] was -0.487; in test [2], 0.0381; in test [3] it was -0.205; in [4], 0.13; in [5] it was 0.597; in test [6], 0.108. Further, the composite z-score in [7] was 0.966; in test [9] it was -0.0328; in test [10], -0.0645; in [11] it was 1.15; in test [15], 1.3; in test [17], -0.253. Moreover, the composite z-score was 0.448 in test [18], 0.974 in test [19] and -0.0922 in [20]. Also, the z-score in test [8] is 0.903 (inactive); in [12], -0.69 (inactive); in test [13], -0.0785 (inactive); in [14] it was -0.647 (inactive); in test [16], -0.159 (inactive).
Take `CCOC(=O)[C@H](Cc1ccccc1)NC(=O)CCC1CC(OC(=O)NCc2ccc3c(c2)OCO3)CC2(CCCC(COC(=O)NCCc3ccc(Cl)cc3)O2)O1` (stereo not given in full): the composite z-score in [1] is -0.415; in test [2], 0.388; in [3], -0.114; in test [4], 0.351; in test [5] it was 0.832; in test [6], 0.107. For the same molecule, the composite z-score was 0.918 in test [7]; -0.18 in test [9]; -0.0994 in test [10]; 1.55 in test [11]; 1.78 in test [15]; -0.148 in test [17]. Moreover, the figures for the composite z-score in test [18], in [19] and in test [20] were 0.819, 1.16 and -0.081, respectively. Moreover, the z-score is -0.327 (inactive) in [8]; -1.93 (inactive) in [12]; -0.616 (inactive) in test [13]; 0.376 (inactive) in test [14]; -0.698 (inactive) in test [16].
Regarding `CC[C@@H](c1ccccc1)n1c(=O)n2n(c1=O)[C@H]1[C@H](O)[C@@H]3O[C@@H]3C(=NOCc3ccccc3)[C@H]1CC2`, the composite z-score was 0.83 in test [1]; 0.374 in [2]; -0.172 in [3]; 0.0913 in test [4]; 0.57 in test [5]; 0.834 in [6]. Also, the composite z-score was 0.504 in test [7]; -0.0575 in test [9]; -0.13 in test [10]; -0.454 in test [11]; 0.786 in test [15]; -0.132 in test [17]. Further, the values for the composite z-score in [18], in test [19] and in test [20] were 1.3, 0.81 and -0.0824, respectively. For the same molecule, the z-score is 2.67 (inactive) in [8]; 0.183 (inactive) in test [12]; -1.17 (inactive) in test [13]; 0.191 (inactive) in [14]; -0.866 (inactive) in test [16].
For `O=C1C[C@@H](O)[C@@H](O)[C@@H]2[C@@H]3C(=O)N(C4CCCCC4)C(=O)[C@@H]3CC[C@@H]12`, the composite z-score in test [1] was -0.371; in test [2], 0.159; in [3], -0.0113; in test [4], 0.394; in test [5] it was 0.334; in [6], 1.05. Further, the composite z-score in test [7] was 0.546; in [9], 0.0535; in [10], -0.0237; in test [11] it was 0.607; in test [15], 0.905; in test [17] it was -0.137. Besides, the composite z-score was 0.354 in [18], 0.57 in test [19] and -0.0921 in test [20]. Moreover, the z-score in test [8] was 0.129 (inactive); in test [12], 0.93 (inactive); in test [13], -0.509 (inactive); in [14], -0.149 (inactive); in test [16], 0.536 (inactive).
For `CCOC(=O)[C@H](CC(C)C)NC(=O)CCC1CC(OC(=O)NCc2ccc3c(c2)OCO3)CC2(CCCC(COC(=O)NCCOC)O2)O1` (stereo not given in full), the composite z-score in test [1] is -0.412; in [2], -0.224; in test [3], -0.0785; in [4], 0.197; in test [5], 0.805; in [6], -0.0383. Further, the composite z-score in [7] was 1.07; in test [9] it was 0.0301; in [10], 0.0826; in test [11], 0.634; in [15], 1.71; in [17], -0.205. The figures for the composite z-score in test [18], in [19] and in test [20] were 0.474, 0.793 and 0.0953, respectively. Moreover, the z-score in [8] was 0.619 (inactive); in [12] it was 0.0162 (inactive); in test [13], 0.48 (inactive); in test [14] it was -0.958 (inactive); in test [16], -0.172 (inactive).
Consider `COC(=O)[C@H](C)NC(=O)CCC1CC(OC(=O)NCc2cccc3ccccc23)CC2(CCCC(COC(=O)NCCCN3CCCC3=O)O2)O1` (stereo not given in full), for which the composite z-score in test [1] was -0.669; in test [2], -0.158; in test [3], -0.141; in [4], 0.119; in test [5], 1.43; in test [6], 0.567. Besides, the composite z-score is 0.925 in [7]; 1.01 in [9]; 0.208 in test [10]; 1.58 in test [11]; 1.89 in test [15]; 0.0598 in test [17]. The composite z-score was 0.79 in test [18], 1.14 in test [19] and 0.074 in test [20]. In addition, the z-score in test [8] was -3.13 (inactive); in test [12] it was 0.691 (inactive); in test [13] it was 1.05 (inactive); in [14], 0.187 (inactive); in test [16], -1.25 (inactive).
